# Shown are actives, neighbours in structure and some others; about 3.6% of the full set was active somewhere.
# Pf apPOL block: Pf-apPOL inhibitors, biochemical, fluorescence; 0.25% of 210,000 active; AID 1794808, 2022; Plasmodium falciparum apicoplast DNA polymerase (apPOL); Recombinant Pf-apPOL, molecular beacon fluorescence, 1.5 h; inhibition, % at 10 µM
# mHTT CaM bind: mutant huntingtin-calmodulin interaction inhibitors – biochemical, AlphaScreen, primary screen; inhibition, % at 15 µM; AID 1671202, 2021; 3.6% of 190,000 active; P42858; AlphaScreen His-mHTT/GST-CaM binding, luminescence;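 note: 0% = both proteins with DMSO and 100% = one protein alone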
# Starred values were filed as active, the others as inactive; i = inactive; x = no result given; + = active, no number. Cut-off read from the data, not from the text of the source: active = inhibition above about 50%; inactive = the rest.
SMILES,Pf apPOL block,mHTT CaM bind
N#Cc1ccc(CNC(=S)Nc2ccc(Cl)c(Cl)c2)cc1,61.1*,x
CC1CCc2c(CO)csc2C1 (stereo not drawn),x,-1.8
CC(C)(C)c1ccccc1OCC(O)CN1CCN(c2ccccc2)CC1 (stereo not drawn),-0.9,99.5*
Oc1ccccc1N=Cc1cc(Br)cc(Br)c1O,-4.3,55.0*
CCN1CCN(c2ncc3c(n2)CCN(Cc2cc(OC)ccc2OC)C3)CC1,0.0,48.0
Cc1cc(N2CCCC2)n2nc(CN3CCc4ccccc4C3)nc2n1,2.6,6.2
Oc1ccc2ccccc2c1CN1CCCCC1,-0.6,x
c1ccc(-c2nnc3n2C2(CCCC2)Cc2ccccc2-3)cc1,2.6,-2.3
Cc1ccnc(NC(=O)Cn2cccc2-c2nc(-c3ccccc3)cs2)c1,-0.8,54.1*
O=S(=O)(NC1CCCCC1)c1ccc2[nH]c3c(c2c1)CCCCC3,-3.0,95.5*
Cc1ccc(S(=O)(=O)N2CCc3nc(NC(=O)C4CCCCC4)sc3C2)cc1,-1.9,22.8
O=C(c1ccc2nc(-c3ccco3)c(-c3ccco3)nc2c1)N(CCO)c1ccccc1,1.9,66.8*
CCOc1ccc(CCNC(=O)CSc2nc(C)c(Cl)c(C)c2C#N)cc1OCC,0.2,3.0
CCN1CCC2(CC1)N=C(c1ccccc1O)CC(c1ccc(Cl)cc1)N2 (stereo not drawn),-2.2,60.1*
COc1ccccc1-c1noc(C2CCCN2C(=O)c2ccc3c(c2)OCO3)n1 (stereo not drawn),-0.2,-1.4
COc1cc(CN2CCc3nc(Nc4ccccc4F)ncc3C2)ccc1OC(C)C,-3.1,10.8
C#CCOc1ccc(/C=N\n2cnnc2N/N=C/c2ccc(OCC#C)c(OC)c2)cc1OC,x,+
COc1ccc(C=C2Oc3cc(C)c(CN4CCOCC4)c(O)c3C2=O)cc1,3.5,0.7
COc1ccc(CN=C2NS(=O)(=O)c3ccccc32)cc1,6.0,-2.0
C=CCNC(=O)C(=O)Nc1cc(OC)ccc1OC,-7.3,-3.7
COc1ccc(N2COc3ccc4c(c3C2)OC(=Cc2ccc(OC)c(OC)c2)C4=O)cc1,4.8,31.3
COc1ccccc1N=Cc1[nH]c2ccc(Br)c(Cl)c2c1O,-2.8,3.0
CCOc1ccc(NC(=O)C23CC4CCC(CC(C4)C2)C3)cc1,-5.0,-3.8
O=C1Nc2ccc(Br)cc2/C1=C/c1ccc(O)cc1,-29.1,100.0*
CC1CCN(c2ncc3c(n2)CCN(Cc2ccc(Br)cc2)C3)CC1,-6.8,53.5*
SMILES,Pf apPOL block,mHTT CaM bind
O=C(NCCN1CCc2ccccc2C1)C1CCN(c2cncnc2N2CCCC2)CC1,-2.5,9.8
C=C1CCN([C@@H](CC(C)C)C(=O)NCc2cc(OC)c(OC)c(OC)c2)S(=O)(=O)c2ccccc21,-5.1,34.9
COc1cc2c(cc1OC)C(C(=O)Nc1ccc(F)cc1)C1c3ccccc3CCN1C2=O (stereo not drawn),-0.4,9.0
COc1ccc(C2=NC3(CCCCC3)N(CC(=O)Nc3ccc(F)cc3)C2=O)cc1,-7.4,66.3*
COc1ccc(NCC(=O)N2c3ccccc3Sc3ccccc32)cc1,3.1,59.9*
COc1ccc(OC)c(NS(=O)(=O)c2ccc(-c3ccccc3)cc2)c1,-9.0,39.7
COc1ccccc1NC(=O)C1=C(C)Nc2nc3ccccc3n2C1c1cccnc1 (stereo not drawn),-3.1,5.0
CCCC(C)C(=O)Nc1ccc(Br)cc1 (stereo not drawn),-4.5,-14.3
O=C(C1CCCN(c2nccc3sccc23)C1)N1CCN(c2ccc(F)cc2)CC1 (stereo not drawn),-17.2,94.6*
CC1=NN(c2ccc(Br)cc2)C(=O)/C1=C/c1ccc(N(C)C)cc1,3.3,37.0
Cc1cccc2nnc(N3CCCC(C(=O)NCC4CCCCC4)C3)n12 (stereo not drawn),-4.6,0.3
O=C1OC(c2cccc([N+](=O)[O-])c2)=N/C1=C\c1cc(Br)cs1,-0.1,92.0*
Cc1cccc(NC(=O)c2ccc(F)c(S(=O)(=O)N3CCc4ccccc4C3)c2)c1,-6.2,-7.0
CCOc1ccc(NC(=O)c2cnccn2)cc1,-1.7,0.2
Nc1c(Br)cc(Cl)c2c1C(=O)c1ccccc1C2=O,4.8,18.0
CCN(CC)c1ccc(CN2CCSCC2)cc1,0.0,24.7
O=C(c1n[nH]c2ccccc12)N1CCc2nc3cc(-c4ccccc4Cl)[nH]n3c(=O)c2C1,21.1,89.3*
COc1cc(C(CCN2CCCC(C)C2)c2c(OC)cc(OC)c3c2OC(=O)CC3c2ccc(N(C)C)cc2)cc(OC)c1OC (stereo not drawn),7.3,93.2*
O=C(NC1CCN(C(=O)C2CCCC2)C1)C1CCCC1 (stereo not drawn),1.9,2.8
CCCN1C(=O)COc2ccc(-c3noc(CCc4ccccc4)n3)cc21,0.6,-9.1
Cn1nc(-c2nc(C3CC3)no2)c2c1CCN(C(=O)c1ccc(Cl)cc1)C2,-2.0,-8.2
